# Test results taken from PubChem BioAssay (EPA / NIEHS).
# Active and inactive are the calls of the source. How the source made its calls: active means hit-call score of the fitted dose curve at least 0.9, where 1 is the maximum; inactive means score below 0.9.
# Tests used:
# [1] = read-out: Matrix Metallopeptidase 1 (MMP1), MMP1 (gene 4312); assay: BSK_hDFCGF_MMP1: BioMAP Diversity Plus: hDFCGF Assay for Matrix Metallopeptidase 1 (MMP1) Biomarker Activity (AID 2283064); settings: primary human foreskin fibroblasts; actives raise or lower the signal
# Summary of the method: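 MMP1 levels quantified by ELISA 24 h after dosing human dermal fibroblast cultures, with parallel SRB total-protein staining for overt cytotoxicity. Data fitted in both directions against DMSO baseline.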
# [2] = read-out: Plasminogen activator inhibitor-1 (PAI1), SERPINE1 (gene 5054); assay: BSK_hDFCGF_PAI1: BioMAP Diversity Plus: hDFCGF Assay for Plasminogen activator inhibitor-1 (PAI1) Biomarker Activity (AID 2283066); settings: primary human foreskin fibroblasts; actives raise or lower the signal
# Summary of the method: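 Fibroblasts from human foreskin were treated with test chemical. After 24 h, PAI-1 was measured by ELISA. Activity was fitted in both directions relative to DMSO.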
# [3] = read-out: Interferon-gamma inducible Protein 10 (IP10), CXCL10 (gene 3627); assay: BSK_KF3CT_IP10: BioMAP Diversity Plus: KF3CT Assay for Interferon-gamma inducible Protein 10 (IP10) Biomarker Activity (AID 2283068); settings: primary human keratinocytes with fibroblasts; actives raise or lower the signal
# Summary of the method: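 Human keratinocyte plus foreskin fibroblast primary co-culture exposed to test chemical for 24 h; IP-10 measured by ELISA. Concentration-response fitted bidirectionally against DMSO control as baseline.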
# [4] = read-out: Interleukin-1 alpha (IL1a), IL1A (gene 3552); assay: BSK_KF3CT_IL1a: BioMAP Diversity Plus: KF3CT Assay for Interleukin-1 alpha (IL1a) Biomarker Activity (AID 2283070); settings: primary human keratinocytes with fibroblasts; actives raise or lower the signal
# Summary of the method: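 IL-1a was detected by ELISA 24 h after chemical treatment of a co-culture of human skin keratinocytes and foreskin fibroblasts. Gain or loss of signal was fitted against the DMSO baseline.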
# [5] = read-out: TIMP metallopeptidase inhibitor 2 (TIMP2), TIMP2 (gene 7077); assay: BSK_KF3CT_TIMP2: BioMAP Diversity Plus: KF3CT Assay for TIMP metallopeptidase inhibitor 2 (TIMP2) Biomarker Activity (AID 2283071); settings: primary human keratinocytes with fibroblasts; actives raise or lower the signal
# Summary of the method: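 Chemicals were dosed onto human skin primary co-cultures of keratinocytes and foreskin fibroblasts, and TIMP-2 was measured by ELISA after 24 hours. Activity in either direction was fitted relative to DMSO.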
# [6] = read-out: Transforming growth factor beta 1 (TGFb1), TGFB1 (gene 7040); assay: BSK_KF3CT_TGFb1: BioMAP Diversity Plus: KF3CT Assay for Transforming growth factor beta 1 (TGFb1) Biomarker Activity (AID 2283072); settings: primary human keratinocytes with fibroblasts; actives raise or lower the signal
# Summary of the method: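 KF3CT co-culture (keratinocytes + fibroblasts), 24 h exposure → TGF-b1 ELISA → bidirectional fit, DMSO = baseline. Parallel SRB total-protein staining (0.1% SRB, 10% TCA fixation, 560 nm) for cytotoxicity.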
# [7] = read-out: C-C motif chemokine 2 (Homo sapiens) (UniProt P13500); assay: BSK_KF3CT_MCP1: BioMAP Diversity Plus: KF3CT Assay for Monocyte Chemoattractant Protein 1 (MCP1/CCL2) Biomarker Activity (AID 2283073); settings: primary human keratinocytes with fibroblasts; actives raise or lower the signal
# Summary of the method: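 ELISA read-out of MCP-1, 24 h post-dose, in primary human skin keratinocytes co-cultured with fibroblasts. Parallel SRB staining monitors cytotoxicity; changes fitted both directions relative to DMSO.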
# [8] = read-out: Matrix Metallopeptidase 9 (MMP9), MMP9 (gene 4318); assay: BSK_KF3CT_MMP9: BioMAP Diversity Plus: KF3CT Assay for Matrix Metallopeptidase 9 (MMP9) Biomarker Activity (AID 2283074); settings: primary human keratinocytes with fibroblasts; actives raise or lower the signal;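 on AC50: MMP9 protein level quantified by ELISA in the co-culture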
# Summary of the method: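 MMP-9 quantified by ELISA after 24 h chemical treatment of primary human skin keratinocyte/fibroblast co-cultures; gain or loss fitted against DMSO, with parallel SRB staining (0.1% SRB, 560 nm) for overt cytotoxicity.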
# [9] = read-out: urokinase plasminogen activator (uPA), PLAU (gene 5328); assay: BSK_KF3CT_uPA: BioMAP Diversity Plus: KF3CT Assay for urokinase plasminogen activator (uPA) Biomarker Activity (AID 2283075); settings: primary human keratinocytes with fibroblasts; actives raise or lower the signal
# Summary of the method: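 ELISA read-out of uPA 24 h after dosing human skin keratinocytes co-cultured with foreskin fibroblasts. Signal change fitted both ways relative to DMSO; sulforhodamine B on parallel cultures marks overt cytotoxicity.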
# [10] = read-out: CD40, CD40 (gene 958); assay: BSK_LPS_CD40: BioMAP Diversity Plus: LPS Assay for CD40 Biomarker Activity (AID 2283076); settings: primary human HUVEC with PBMC; actives raise or lower the signal
# Summary of the method: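 In the LPS system of human endothelial cells with peripheral blood mononuclear cells, CD40 levels were read by ELISA 24 h post-treatment. Signal changes in either direction were fitted against the DMSO baseline, with parallel SRB protein staining.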
# [11] = read-out: E-selectin (Homo sapiens) (UniProt P16581); assay: BSK_LPS_Eselectin: BioMAP Diversity Plus: LPS Assay for Eselectin Biomarker Activity (AID 2283077); settings: primary human HUVEC with PBMC; actives raise or lower the signal
# Summary of the method: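 E-selectin ELISA on LPS-stimulated endothelial cell/PBMC co-cultures, read 24 h post-treatment; gains and losses fitted against DMSO. Parallel SRB staining (0.1% SRB after 10% TCA fixation, 560 nm) flags overt cytotoxicity.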
# [12] = read-out: Interleukin-8 (IL8), CXCL8 (gene 3576); assay: BSK_LPS_IL8: BioMAP Diversity Plus: LPS Assay for Interleukin-8 (IL8) Biomarker Activity (AID 2283078); settings: primary human HUVEC with PBMC; actives raise or lower the signal
# Summary of the method: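 ELISA read-out of IL-8 after 24 h chemical treatment of LPS-activated endothelial/PBMC human primary co-cultures. Changes either up or down relative to DMSO; overt cytotoxicity checked by sulforhodamine B staining in parallel wells.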
# [13] = BSK_LPS_SRB: Viability Assessment in the BioMAP Diversity Plus: LPS Assay (AID 2283079); settings: primary human HUVEC with PBMC;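 further: total protein by sulforhodamine B absorbance as a cytotoxicity measure; measured one day after compound addition; fitted in both directions against DMSO so loss or gain of signal counts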
# Summary of the method: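 SRB viability endpoint: cells fixed with 10% TCA, stained with 0.1% SRB, read at 560 nm, 24 h post-dose. HUVEC/PBMC co-culture; signal change in either direction scored relative to DMSO.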
# [14] = read-out: Interleukin-1 alpha (IL1a), IL1A (gene 3552); assay: BSK_LPS_IL1a: BioMAP Diversity Plus: LPS Assay for Interleukin-1 alpha (IL1a) Biomarker Activity (AID 2283080); settings: primary human HUVEC with PBMC; actives raise or lower the signal
# Summary of the method: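 Readout is IL-1a level by ELISA, 24 h post-dose, fitted as gain or loss relative to DMSO. System: LPS-activated human primary co-culture of vascular endothelium and peripheral blood mononuclear cells, with parallel SRB total-protein cytotoxicity.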
# [15] = read-out: Monocyte Chemoattractant Protein-1 (MCP1), CCL2 (gene 6347); assay: BSK_LPS_MCP1: BioMAP Diversity Plus: LPS Assay for Monocyte Chemoattractant Protein-1 (MCP1) Biomarker Activity (AID 2283081); settings: primary human HUVEC with PBMC; actives raise or lower the signal
# Summary of the method: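 Secreted MCP-1 read by ELISA at 24 h post-dosing in an LPS-activated co-culture of endothelial cells with peripheral blood mononuclear cells. Fits run in both directions, DMSO as baseline; parallel SRB staining tracks overt cytotoxicity.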
# [16] = BSK_LPS_PGE2: BioMAP Diversity Plus: LPS Assay for Prostaglandin E2 (PGE2) Biomarker Activity (AID 2283082); settings: primary human HUVEC with PBMC; actives raise or lower the signal;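 on AC50: secreted prostaglandin E2 measured by ELISA in LPS-stimulated co-culture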
# Summary of the method: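 Compounds were added to the LPS co-culture of endothelium and PBMC, and PGE2 was measured by ELISA after 24 h. Responses in either direction were fitted with DMSO as baseline.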
# [17] = read-out: Macrophage colony-stimulating factor (MCSF), CSF1 (gene 1435); assay: BSK_LPS_MCSF: BioMAP Diversity Plus: LPS Assay for Macrophage colony-stimulating factor (MCSF) Biomarker Activity (AID 2283083); settings: primary human HUVEC with PBMC; actives raise or lower the signal
# Summary of the method: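 Bidirectional fitting against DMSO was applied to M-CSF levels read by ELISA at 24 h post-dose. The system pairs human umbilical vein endothelium with peripheral blood mononuclear cells; parallel SRB staining tracked cytotoxicity.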
# [18] = read-out: Intercellular Adhesion Molecule 1 (ICAM1), ICAM1 (gene 3383); assay: BSK_KF3CT_ICAM1: BioMAP Diversity Plus: KF3CT Assay for Intercellular Adhesion Molecule 1 (ICAM1) Biomarker Activity (AID 2283067); settings: primary human keratinocytes with fibroblasts; actives raise or lower the signal
# Summary of the method: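 Cell-surface ICAM-1 was measured by ELISA 24 h after dosing primary human skin keratinocytes co-cultured with fibroblasts. Parallel SRB staining tracked overt cytotoxicity. Gain or loss of signal was fitted relative to DMSO.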
# [19] = BSK_KF3CT_SRB: Viability Assessment in the BioMAP Diversity Plus: KF3CT Assay (AID 2283069); settings: primary human keratinocytes with fibroblasts;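 further: total protein by sulforhodamine B staining as a cytotoxicity measure; read 24 h after compound addition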
# Summary of the method: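 Cytotoxicity was gauged by SRB staining (0.1% SRB, 10% TCA fixation, 560 nm) of parallel cultures at 24 h. The cells were primary human skin keratinocytes co-cultured with fibroblasts, and activity was fitted in both directions against DMSO.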
# E-selectin (Homo sapiens), sequence (P16581 whole entry, looked up): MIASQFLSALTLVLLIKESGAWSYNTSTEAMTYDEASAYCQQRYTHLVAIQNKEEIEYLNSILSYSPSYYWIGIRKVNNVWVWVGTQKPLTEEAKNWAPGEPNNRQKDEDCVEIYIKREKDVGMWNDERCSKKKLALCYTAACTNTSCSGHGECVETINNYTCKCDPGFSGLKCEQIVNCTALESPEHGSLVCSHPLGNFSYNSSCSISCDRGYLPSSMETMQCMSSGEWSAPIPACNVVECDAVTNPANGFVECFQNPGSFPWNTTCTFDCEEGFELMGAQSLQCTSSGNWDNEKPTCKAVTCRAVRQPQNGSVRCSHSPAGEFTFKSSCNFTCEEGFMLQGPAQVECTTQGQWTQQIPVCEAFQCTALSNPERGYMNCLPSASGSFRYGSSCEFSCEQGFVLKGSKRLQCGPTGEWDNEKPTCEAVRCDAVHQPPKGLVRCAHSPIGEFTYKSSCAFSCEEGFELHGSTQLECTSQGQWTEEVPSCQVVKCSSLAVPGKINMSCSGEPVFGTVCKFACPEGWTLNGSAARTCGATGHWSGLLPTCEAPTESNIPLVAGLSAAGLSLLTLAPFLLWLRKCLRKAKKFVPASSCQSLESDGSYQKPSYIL
smiles,measurement,setting,value
CCNc1nc(Cl)nc(NC(C)(C)C)n1,outcome,[1],inactive
same,outcome,[2],inactive
same,outcome,[3],inactive
same,outcome,[4],inactive
same,outcome,[5],inactive
same,outcome,[6],inactive
same,outcome,[7],inactive
same,outcome,[8],inactive
same,outcome,[9],inactive
same,outcome,[10],inactive
same,outcome,[11],inactive
same,outcome,[12],inactive
same,outcome,[13],inactive
same,outcome,[14],inactive
same,outcome,[15],inactive
same,outcome,[16],inactive
same,outcome,[17],inactive
OCC(F)(F)OC(F)(F)C(F)(F)OC(F)(F)CO,outcome,[1],inactive
same,outcome,[2],inactive
same,outcome,[3],inactive
same,outcome,[4],inactive
same,outcome,[5],inactive
same,outcome,[7],inactive
same,outcome,[8],inactive
same,outcome,[9],inactive
same,outcome,[10],inactive
same,outcome,[11],inactive
same,outcome,[12],inactive
same,outcome,[13],inactive
same,outcome,[14],inactive
same,outcome,[15],inactive
same,outcome,[16],inactive
same,outcome,[17],inactive
COP(=O)(O)OC,outcome,[1],inactive
same,outcome,[2],inactive
same,outcome,[3],inactive
same,outcome,[4],inactive
same,outcome,[5],inactive
same,outcome,[6],inactive
same,outcome,[7],inactive
same,outcome,[8],inactive
same,outcome,[9],inactive
same,outcome,[10],inactive
same,outcome,[11],inactive
same,outcome,[12],inactive
same,outcome,[13],inactive
same,outcome,[14],inactive
same,outcome,[15],inactive
same,outcome,[16],inactive
same,outcome,[17],inactive
N#Cc1c(-c2ccc(Cl)cc2)[nH]c(C(F)(F)F)c1Br,outcome,[1],inactive
same,AC50,[3],8 µM (active)
same,outcome,[4],inactive
same,outcome,[5],inactive
same,AC50,[6],0.186 µM (active)
same,AC50,[7],0.0621 µM (active)
same,AC50,[8],3.97 µM (active)
same,outcome,[9],inactive
same,AC50,[10],4.05 µM (active)
same,outcome,[11],inactive
same,AC50,[12],4.18 µM (active)
same,AC50,[13],3.97 µM (active)
same,AC50,[14],1.36 µM (active)
same,outcome,[15],inactive
same,AC50,[16],0.949 µM (active)
same,outcome,[17],inactive
CCCCOCCOP(=O)(OCCOCCCC)OCCOCCCC,outcome,[1],inactive
same,outcome,[18],inactive
same,outcome,[3],inactive
same,outcome,[19],inactive
same,outcome,[4],inactive
same,outcome,[5],inactive
same,AC50,[6],0.016 µM (active)
same,outcome,[7],inactive
same,AC50,[8],3.97 µM (active)
same,outcome,[9],inactive
same,outcome,[10],inactive
same,outcome,[11],inactive
same,outcome,[12],inactive
same,outcome,[13],inactive
same,outcome,[14],inactive
same,outcome,[15],inactive
same,outcome,[16],inactive
same,outcome,[17],inactive
CC(Cl)(Cl)C(=O)O,outcome,[1],inactive
same,outcome,[3],inactive
same,outcome,[4],inactive
same,outcome,[5],inactive
same,outcome,[6],inactive
same,outcome,[7],inactive
same,outcome,[8],inactive
same,outcome,[9],inactive
same,outcome,[10],inactive
same,outcome,[11],inactive
same,outcome,[12],inactive
same,outcome,[13],inactive
same,outcome,[14],inactive
same,outcome,[15],inactive
same,outcome,[16],inactive
same,outcome,[17],inactive
O=[N+]([O-])c1ccc(Cl)c(Cl)c1,outcome,[1],inactive
same,outcome,[3],inactive
same,outcome,[19],inactive
same,outcome,[4],inactive
same,outcome,[5],inactive
same,outcome,[6],inactive
same,outcome,[7],inactive
same,outcome,[8],inactive
same,outcome,[9],inactive
same,outcome,[10],inactive
same,outcome,[11],inactive
same,outcome,[12],inactive
same,outcome,[13],inactive
same,outcome,[14],inactive
same,outcome,[15],inactive
same,outcome,[16],inactive
same,outcome,[17],inactive
CC(O)C(F)(F)C(F)(F)F (centres undefined),outcome,[1],inactive
same,outcome,[2],inactive
same,outcome,[3],inactive
same,outcome,[19],inactive
same,outcome,[4],inactive
same,outcome,[5],inactive
same,outcome,[7],inactive
same,outcome,[8],inactive
same,outcome,[9],inactive
same,outcome,[10],inactive
same,outcome,[11],inactive
same,outcome,[12],inactive
same,outcome,[13],inactive
same,outcome,[14],inactive
same,outcome,[15],inactive
same,outcome,[16],inactive
same,outcome,[17],inactive
